Screening results as filed in PubChem BioAssay.
Rows were chosen to be rich in hits. Some 21% of all compounds tested hit in one or more screens of this group.
Shiga inhibitor = inhibitors of Shiga toxin in Vero cells; inhibition, % at 38.7 µM; Vero cells, Shiga toxin protein synthesis inhibition reporter; actives 9.2% (n = 290,000); in the data active means inhibition mostly above about 28%, no sharp cut-off; inactive means mostly below about 43%; further: 0% is about no effect
Pf growth 96h = P. falciparum growth inhibition at 96 hours; P. falciparum luciferase reporter growth, 96 h; Potency, µM (top dose mostly 28.7 µM), for the others: at the highest dose activity change, negative = inhibition, usual class: inhibitors; actives 6.9% (n = 320,000); AID 504834; active means well fitted inhibition curve with a large enough effect; inconclusive means small, poorly fitted or top-dose-only effect, or another doubt; inactive means no such curve, though single readings can be large or run the other way; further: potency means the concentration at half of the fitted maximal effect; on the % scale 0 is the no-effect control and ±100 the full control effect
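Plates of compound plus infected erythrocytes (2% hematocrit, 0.05% parasitemia final) incubate 96 hours, 37 C, 5% CO2. Detection reagent added; reduced luminescence from the parasites' luciferase reporter flags inhibition.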
SARS PLP yeast = blocks SARS-CoV papain-like protease in a yeast assay. Potency, µM (series often up to 32.9 µM), for the others: at the top dose activity, positive = growth rescue, actives largely listed as activators. S. cerevisiae expressing SARS-CoV PLpro, growth rescue. actives 0.19% (n = 330,000); further: potency means the concentration at half of the fitted maximal effect; 0% is about no effect; nearly all actives have a fitted effect of over 55% in size
Cycloheximide cs = counter-screen for Shiga toxin inhibitors: cycloheximide protein synthesis inhibition; max response, %; actives 12% (n = 300,000); cell reporter, cycloheximide protein synthesis inhibition counterscreen; in the data active means max response mostly above about 13%, no sharp cut-off; inactive means mostly below about 14%; further: read at 38.3 µM for the half of the compounds with a filed dose; 0% is about no effect
NS1 function inh = influenza NS1 inhibition. actives 0.4% (n = 270,000). Potency, µM (doses to about 46.1 µM), inactives show top-dose activity, positive = more growth; further: potency means the concentration at half of the fitted maximal effect; actives are rising curves; nearly all actives have a fitted effect of over 50% in size
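Growth recovery, yeast-based: influenza A NS1 expressed in S. cerevisiae causes slow growth, and suppressors are detected by OD600. The parent strain without NS1 is used as positive control.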
Pf growth 48h = inhibits P. falciparum growth in the first generation, 48 h. P. falciparum luciferase growth in erythrocytes, 48 h. Potency, µM (top dose mostly 28.7 µM), for inactives: at the top dose activity change, negative = inhibition, most hits filed as inhibitors. actives 5.9% (n = 310,000). AID 504832; active means well fitted inhibition curve with a large enough effect; inconclusive means small, poorly fitted or top-dose-only effect, or another doubt; inactive means no such curve, though single readings can be large or run the other way; further: potency means the concentration at half of the fitted maximal effect; on the % scale 0 is the no-effect control and ±100 the full control effect
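Compounds are pin-transferred into medium, infected erythrocytes (2% hematocrit, 0.1% parasitemia final) are added, and plates sit one parasite generation at 37 C in 5% CO2. Detection reagent is then added and luminescence measured.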
* hit, by the source's call; ? = inconclusive; / = no result given; + = active, no number; [ ] = another dose, or the depositor's remark. Unless noted, the call rests on the fitted dose curve.

SMILES | Shiga inhibitor | Pf growth 96h | SARS PLP yeast | Cycloheximide cs | NS1 function inh | Pf growth 48h
CCn1c2ccccc2c2cc(NC(=O)N3CCOCC3)ccc21 | 85* | -15% | -3% | 32* | -14% | 21%
CN(C)c1ccc(C(C(=O)NCC2CCCO2)N(C(=O)c2snc(C(N)=O)c2N)c2ccccc2)cc1 (stereo not drawn) | -7 | 11% | 4% | -7 | -4% | 2.9µM*
C=CCn1nc2n(c1=O)-c1ccccc1SC2 | 24 | 0% | 0% | 13 | -3% | 12%
O=C(Nc1ccc(Cl)cc1)N1CCN(c2ncccn2)CC1 | 46 | ? | -1% | 20* | -1% | ?
CN(Cc1ccccc1)C(=O)[C@H](Cc1ccc2ccccc2c1)NC(=O)[C@@H]1CCCN1C(=O)Nc1ccccc1[N+](=O)[O-] | 7 | / | / | 13 | / | /
CC(C)(C)c1ccc(S(=O)(=O)N2CCN(c3ccccn3)CC2)cc1 | -6 | -13% | 0% | -3 | -3% | 0%
CN(c1ccccc1)S(=O)(=O)c1cccc(C(=O)NC2CCCCC2)c1 | / | ? | -27% | / | / | ?
Cc1ccc(S(=O)(=O)N2CCN(CC(=O)N/N=C/C=C/c3ccccc3)CC2)cc1 | -9 | 26% | 3% | -2 | -15% | 0%
O=C(CSc1cccs1)Nc1ccc(Cl)cc1 | 50* | 44% | -4% | 54* | -2% | 82%
Cc1nn(-c2ccccc2)c(C)c1C(=O)Oc1ccccc1 | 59* | 54% | -1% | 36* | -32% | 51%
COC(=O)C1CCN(Cc2nnc(-c3ccccc3)o2)CC1 | 59* | 1% | -1% | 24* | 4% | 5%
CCOc1ccccc1N1CCN(CC(=O)Nc2ccnn2C2CCCC2)CC1 | / | -18% | -7% | / | / | -26%
CC(=O)NC1C(Oc2ccccc2C)OC2COC(c3ccco3)OC2C1O (stereo not drawn) | -14 | 17% | 20% | -3 | ? | -1%
COc1cccc(CC(NC(C)=O)C(=O)NC2CCN(C(=O)c3ccncc3)CC2)c1OC (stereo not drawn) | -7 | 1% | 5% | -7 | 8% | 7%
COc1ccc(-c2noc(CCc3ccccc3)n2)cc1 | 88* | -14% | -2% | 23* | -8% | 39%
Cc1ccc(Cl)cc1N1CCN(C(c2ccc(C#N)cc2)c2nnnn2C2CCCC2)CC1 (stereo not drawn) | -20 | 2% | -5% | 2 | 1% | 2.3µM*
Cc1ccc(-c2nc(NC(=O)CSc3cc(C)c4ccccc4n3)ns2)cc1 | -9 | 15µM* | 13% | -3 | 4% | 30%
COc1ccc(S(=O)(=O)Nc2ccc(-n3cccc3)cc2)cc1 | -2 | 6% | -15% | -5 | / | ?
C#Cc1ccc([C@@H]2C=C(C(=O)NCc3nc4ccccc4[nH]3)O[C@H](OCC)[C@H]2CCCO)cc1 | -2 | ? | 1% | -1 | -36% | ?
CCOC(=O)c1ccc(CNC(=O)c2cc(COc3ccccc3SC)on2)o1 | 74* | 29% | / | 34* | -5% | 14%
O=C(CSc1nnc(C23CC4CC(CC(C4)C2)C3)o1)Nc1ccc(N2CCOCC2)c(Cl)c1 | -6 | -1% | -6% | -4 | -45% | 4%
CCOc1cc(/C=N/NC(=O)CN2CCOCC2)ccc1OCc1ccc(Cl)cc1 | -5 | 13µM* | -3% | 1 | -4% | ?
Cc1ccccc1NC(=O)c1ccc(F)c(S(=O)(=O)N2CCN(c3ccccn3)CC2)c1 | 15 | / | ? | -3 | -5% | 13µM*
O=C(NCC1CCCO1)c1ccc2c(c1)N(Cc1ccccc1)C(=O)CS2=O (stereo not drawn) | -2 | -16% | 4% | -3 | -3% | ?
O=C(COC(=O)c1cnccn1)NCCc1ccc(Cl)cc1 | / | 20% | 0% | / | / | 25%
SMILES | Shiga inhibitor | Pf growth 96h | SARS PLP yeast | Cycloheximide cs | NS1 function inh | Pf growth 48h
Cc1csc(C)[n+]1CC(=O)c1ccccc1 | / | 6.6µM* | 2% | -1 | 12% | ?
COc1ccc(OC)c(C2=NOC(C(=O)Nc3cccnc3)C2)c1 (stereo not drawn) | 7 | 12µM* | 6% | -1 | -1% | 7%
Cc1cc(C(F)F)n2nc(C(=O)Nc3sc4c(c3C#N)CCC4)nc2n1 | -8 | 240% | -2% | -3 | -2% | 49%
CN1CCN(CCCOc2ccc(-c3ccccc3)cc2)CC1 | 75* | -7% | -5% | 27* | -12% | ?
O=C(Nc1ccccc1)c1snc2c(=O)[nH]cnc12 | 18 | -1% | -1% | 16* | 5% | -4%
O=C(Nc1nc(-c2cc3ccccc3oc2=O)cs1)c1ccco1 | 20 | 41% | -3% | 12 | -1% | 27%
Cc1ccc(C(=O)CSc2n[nH]c(-c3ccco3)n2)cc1C | 14 | ? | -8% | -2 | -15% | 3%
Cc1cc(C(=O)CN2C(=O)C(=O)N(C3CCCC3)C2=O)c(C)n1-c1ccc(F)cc1 | 32 | -23% | 1% | 22 | / | ?
CCOC(=O)N1CCc2c(sc3ncn(C)c(=O)c23)C1 | 10 | ? | -6% | 2 | -2% | -4%
